G9a inh – inhibitors of human histone lysine methyltransferase G9a. Q96KQ7. G9a H3K9 monomethylation, AlphaScreen, 2 h. Potency, µM (titrated, usually from 102 µM), inactives show top-dose activity, negative = inhibition, most hits filed as inhibitors. hit rate 8.8% among 350,000. AID 504332; note: potency is the fitted concentration of half-maximal effect; % is set by controls: 0 for no effect and ±100 for the full control effect; nearly all actives have a fitted effect of over 75% in size
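Signal arises when biotinylated H3K9 peptide, once monomethylated, bridges streptavidin donor and antibody-captured acceptor beads. Enzyme at 20 nM was preincubated 15 min with test compounds; peptide 500 nM and SAM 20 uM then reacted for 2 h.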
HP1b binding inh – inhibitors of HP1-beta chromodomain binding to methylated histone tails; Potency, µM (doses to about 114 µM), inactives show at the top dose activity change, negative = inhibition, usual class: inhibitors; P83916; AID 540317; hit rate 0.56% among 390,000; AlphaScreen HP1-beta / biotin-H3K9me3 peptide binding; note: potency is the fitted concentration of half-maximal effect; nearly all actives have a fitted effect of over 70% in size
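AlphaScreen: HP1-beta (50 nM) preformed 30 min with biotin-H3(1-18)K9me3 peptide (50 nM) in PBS pH 7.4, 0.01% Tween-20. Compound added for 30 min at RT, then streptavidin donor/nickel chelate acceptor beads (10 ug/mL) for 30 min.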
CtBP-E1A blk – inhibitors of CtBP/E1A interaction; AID 651724; AlphaScreen GST-E1A/His-CtBP binding, 1536-well; active compounds read low; hit rate 0.49% among 340,000; activity change, % (no concentration beside the values); in the data active = activity change below about -65%; inconclusive = mostly about -30% to -63%; note: % is set by controls: 0 for no effect and ±100 for the full control effect
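In 5 uL wells, 23 nL compound meets equimolar GST-E1A and His-CtBP (5X stock 125 nM each) for 2 h, 37 °C. Beads (5X, 50 ug/mL) then 1 h, 37 °C, dark.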
Six1-Eya2 inh – Six1/Eya2 interaction inhibition; AlphaScreen GST-Six1/His-Eya2 binding, biochemical; active compounds read low; activity change, % (no concentration beside the values); AID 651725; hit rate 0.56% among 360,000; in the data active = activity change below about -65%; inconclusive = mostly about -30% to -63%; note: % is set by controls: 0 for no effect and ±100 for the full control effect
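Six1/Eya2 binding was read as AlphaScreen signal after compounds were pinned into GST-Six1 plus His-tagged Eya2 (5X stock 250/500 nM) in pH 8.0 Tris/NaCl/TCEP buffer, beads added, then incubated 1 h, 37 C, dark.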
JMJD2A Tudor inh – inhibitors of human JMJD2A Tudor domain | AlphaScreen JMJD2A-Tudor / H3K4me3 peptide binding | Potency, µM (top dose mostly 114 µM), inactives show top-dose activity change, negative = inhibition, usual class: inhibitors | hit rate 4.4% among 390,000; note: potency is the fitted concentration of half-maximal effect; % is set by controls: 0 for no effect and ±100 for the full control effect; nearly all actives have a fitted effect of over 50% in size
BAZ2B inh – blocks human BAZ2B; AlphaScreen BAZ2B-H3K14Ac peptide displacement; Potency, µM (titrated, usually from 114 µM), inactives show top-dose activity change, negative = inhibition, hits mostly inhibitors; hit rate 4.4% among 360,000; note: potency is the fitted concentration of half-maximal effect; % is set by controls: 0 for no effect and ±100 for the full control effect; nearly all actives have a fitted effect of over 60% in size
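Inhibition is scored as reduced AlphaScreen emission. The BAZ2B/b-H3(5-23)K14Ac complex (50 nM each) in PBS pH 7.4, 0.01% Tween-20 meets compound (up to 110 uM) for 30 min at RT before bead addition.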
Numbers without * were called inactive; [ ] = dose if it differs, or a comment. Shown are actives, neighbours in structure and some others; about 10% of the full set was active somewhere. Unless noted, calls come from the whole dose curve; as a rule, active = well fitted inhibition curve with a large enough effect; inconclusive = small, poorly fitted or top-dose-only effect; inactive = no such curve, though single readings can be large or run the other way.

How did CC(C)n1cnc2cc(NCc3ccccc3O)ccc21 do in these assays?
HP1b binding inh: 6%; CtBP-E1A blk: -4; Six1-Eya2 inh: -9; JMJD2A Tudor inh: -21%; BAZ2B inh: inconclusive

How did CCOc1ccccc1CNCc1cccn1-c1nnc(N2CCN(c3ccccc3)CC2)s1 do in these assays?
G9a inh: 14µM*; HP1b binding inh: -21%; JMJD2A Tudor inh: inconclusive; BAZ2B inh: inconclusive

How did CCc1cccc(C)c1NC(=O)Cn1ncc2c3ccccc3n(Cc3ccccc3)c2c1=O do in these assays?
G9a inh: 6%[59 µM]; HP1b binding inh: 23%; JMJD2A Tudor inh: 7%; BAZ2B inh: -2%

Results for CCOc1cc(-c2nc(-c3ccc(Br)cc3)no2)cc(OCC)c1OCC ?
G9a inh: 16%[59 µM]; HP1b binding inh: 52%; JMJD2A Tudor inh: -2%; BAZ2B inh: 11%

How did CN(C)c1ccc(CCc2ccc(N)cc2)cc1 do in these assays?
HP1b binding inh: 50µM*; CtBP-E1A blk: inconclusive; Six1-Eya2 inh: 0; JMJD2A Tudor inh: 56µM*

What do the screens show for `COc1cc(CNc2ccc(N3CCCC3)cc2)cc(Cl)c1OC`?
G9a inh: 3.5µM*; HP1b binding inh: 14µM*; CtBP-E1A blk: inconclusive; Six1-Eya2 inh: inconclusive; JMJD2A Tudor inh: 10µM*; BAZ2B inh: 35µM*

What do the screens show for `Cc1c(C(=O)Oc2cc(N)n(S(C)(=O)=O)n2)cccc1[N+](=O)[O-]`?
G9a inh: 16µM*; HP1b binding inh: 8%; CtBP-E1A blk: -6; Six1-Eya2 inh: -20; JMJD2A Tudor inh: -22%; BAZ2B inh: inconclusive

Results for Cc1ccc2oc(=O)n(CCNC(=O)Nc3ccccc3Cl)c2c1 ?
G9a inh: -8%[59 µM]; HP1b binding inh: 30%; JMJD2A Tudor inh: -14%; BAZ2B inh: -7%

How did COCCNCCOc1ccc(C)cc1[N+](=O)[O-] do in these assays?
G9a inh: -41%; HP1b binding inh: inconclusive; CtBP-E1A blk: 0; Six1-Eya2 inh: 12; JMJD2A Tudor inh: 25µM*; BAZ2B inh: inconclusive

What do the screens show for `COc1ccc(C2/C(=C(\O)c3ccc(OC)c(Cl)c3)C(=O)C(=O)N2CCN(C)C)cc1` (centres undefined)?
G9a inh: 79µM*; HP1b binding inh: 30%; CtBP-E1A blk: 2; Six1-Eya2 inh: 2; JMJD2A Tudor inh: -3%; BAZ2B inh: -4%

Results for COc1ccc2o/c(=N\O)c(C(=O)Nc3ccccc3OC)cc2c1 ?
G9a inh: 1.6µM*; HP1b binding inh: 5%; CtBP-E1A blk: 0; Six1-Eya2 inh: 9; JMJD2A Tudor inh: -25%; BAZ2B inh: -24%

Results for COC(=O)c1ccc(C(=O)OC)c(NC(=O)c2cnn3c(C(F)F)cc(-c4ccccc4)nc23)c1 ?
G9a inh: -17%[59 µM]; HP1b binding inh: 8%; JMJD2A Tudor inh: -12%; BAZ2B inh: 3%

How did CCOc1ccccc1Nc1nnc(SCC(=O)NC(Cc2c[nH]c3ccccc23)C(=O)O)s1 (centres undefined) do in these assays?
G9a inh: 40µM*; HP1b binding inh: -9%; CtBP-E1A blk: -24; Six1-Eya2 inh: inconclusive; JMJD2A Tudor inh: -29%; BAZ2B inh: -31%

Results for Cc1ccc(-c2nnc(Nc3cccc(O)c3)c3ccccc23)cc1S(=O)(=O)N1CCCCC1 ?
G9a inh: -8%[59 µM]; HP1b binding inh: 0%; JMJD2A Tudor inh: -35%; BAZ2B inh: -23%

How did C[n+]1cccc2cccc([O-])c21 do in these assays?
HP1b binding inh: 1%; Six1-Eya2 inh: -13; JMJD2A Tudor inh: inconclusive; BAZ2B inh: 56µM*

What do the screens show for `CCCCOC(=O)c1ccc(OC(=O)c2sc3ncn(Cc4cccc(F)c4)c(=O)c3c2C)cc1`?
G9a inh: -3%[59 µM]; HP1b binding inh: 4%; JMJD2A Tudor inh: 8%; BAZ2B inh: 11%

What do the screens show for `CCOC(=O)c1c(NC(=O)c2cc3nc(-c4ccccc4)cc(C(F)(F)F)n3n2)sc2c1CCC(C)C2` (centres undefined)?
G9a inh: 11%[59 µM]; HP1b binding inh: 26%; JMJD2A Tudor inh: -10%; BAZ2B inh: 3%

Results for Cc1ccc(NC(=O)N2CCc3cc(S(=O)(=O)N4CCC(C)CC4)ccc32)cc1F ?
G9a inh: -15%[59 µM]; HP1b binding inh: 27%; JMJD2A Tudor inh: 1%; BAZ2B inh: -2%

Results for Cc1ccc(C)n1NC(=O)c1cccs1 ?
G9a inh: -15%[12.7 µM]; HP1b binding inh: -3%; CtBP-E1A blk: -8; Six1-Eya2 inh: 9; JMJD2A Tudor inh: -26%; BAZ2B inh: -21%

What do the screens show for `COc1ccc(Nc2ccc(C(F)(F)F)cc2[N+](=O)[O-])cn1`?
G9a inh: inconclusive; HP1b binding inh: inconclusive; CtBP-E1A blk: inconclusive; Six1-Eya2 inh: inconclusive; JMJD2A Tudor inh: 56µM*; BAZ2B inh: 40µM*

Results for O=c1cc(CO)oc(CN2CCN(Cc3ccccc3)CC2)c1O ?
G9a inh: 50µM*; HP1b binding inh: 11%; CtBP-E1A blk: 0; Six1-Eya2 inh: 1; JMJD2A Tudor inh: inconclusive; BAZ2B inh: inconclusive

Results for c1ccc(CNc2ccccn2)cc1 ?
G9a inh: -7%; HP1b binding inh: 38%; Six1-Eya2 inh: -1; JMJD2A Tudor inh: 1%; BAZ2B inh: -3%

What do the screens show for `COc1cc(/C=C2\C(=O)NN(c3ccc(C)cc3)C2=O)cc([N+](=O)[O-])c1O`?
G9a inh: 14µM*; HP1b binding inh: inconclusive; CtBP-E1A blk: -19; Six1-Eya2 inh: 3; JMJD2A Tudor inh: inconclusive; BAZ2B inh: 40µM*

What do the screens show for `C=CCn1c(O)c(N=NC(=S)Nc2ccccc2F)c2ccccc21`?
G9a inh: 11µM*; HP1b binding inh: inconclusive; CtBP-E1A blk: -12; Six1-Eya2 inh: inconclusive; JMJD2A Tudor inh: 10µM*; BAZ2B inh: inconclusive

Results for Cc1ccccc1OCC(=O)Nc1ccc(OCc2cc(=O)n3ccsc3n2)cc1 ?
G9a inh: 3%[59 µM]; HP1b binding inh: 38%; JMJD2A Tudor inh: 1%; BAZ2B inh: 3%

How did CCN(C(=O)Cn1cc(S(=O)(=O)Cc2ccccc2Cl)c2ccccc21)c1ccccc1 do in these assays?
G9a inh: -19%[59 µM]; HP1b binding inh: 6%; JMJD2A Tudor inh: -7%; BAZ2B inh: 1%

Screening results as filed in PubChem BioAssay.
